From PubChem BioAssay (NCATS)
Several values for one entry are separate records, joined by “and”; a condition that tells them apart may be missing. Equal values may be shown once. Inconclusive results are not listed. Where a call stands in place of a potency, no number is given. Activity calls are given as the source filed them. Calls follow the shape of the dose curve; as a rule, active = well fitted cell-killing curve with a large enough effect; inconclusive = small, poorly fitted or top-dose-only effect, or effect the other way; inactive = no such curve, though single readings can be large or run the other way.

Test: Viability qHTS for spleen associated tyrosine kinase inhibitor (SYKi) drug resistant MV4-11 cells (AID 1963824); also: nearly all actives have a fitted effect of over 35% in size
Settings: SYKi-resistant MV4-11 viability, CellTiter-Glo, 72 h; series mostly up to 45 µM
Source text: Department of Medicine, Hematology/Oncology
University Hospital Frankfurt, Germany.
Trials have shown promising clinical activity of the selective SYK inhibitor entospletinib in patients with high expressing HOXA9/MEIS1 acute leukemias. As the development of resistance mechanisms is a common problem in the use of targeted drugs, we performed a chemical library screen to identify drug sensitivities in SYK inhibitor resistant AML cells. […] Glucocorticoids are potent immunosuppressants which work in part by inhibiting the transcription of cytokine genes.
Described herein is a viability screen to look for activity in the SYK inhibitor drug resistant cell line against four NCATS compound libraries (MIPE 5.0, NPC, NPACT, and Kinase) totaling 11372 compounds. Active hits were reacquired for confirmation and further secondary assay testing.
SEQUENCE No. (e.g., 1, 2, 3, etc.); […] (e.g., Cells, Incubation, Reagent, etc.); VALUE; DESCRIPTION.
1; Media; 2uL; white, solid-bottom Corning assay plate.
2; Compounds; 23nL; Echo acoustic dispenser.
3; Cell; 5uL; 500 cells per well.
4: Incubation; 72hr; 37 C, 5% CO2, 95% humidity.
5; Reagent; 3uL; CellTiter-Glo reagent (Promega).
6; Incubation; 10min; room temperature.
7; Detection; Luminescence; ViewLux plate reader (PerkinElmer).
NOTES (numbers refer to Sequence numbers above
1. Quantitative high-throughput screening (qHTS) of small molecule compounds was conducted on drug resistant SYKi MV4-11 cell line.
2. Twenty-three nanoliter of small molecule compounds were added to each assay plates using the Echo acoustic dispenser (Beckman Coulter).
3. Cells were seeded into the assay plates at a final density of 500 cells in 5uL of media per well using the Multidrop Combi dispenser.
4. Plates were covered with stainless steel gasketed lids and incubated for 72 hours at standard cell culture conditions.
5. Viability was assessed by adding 3uL of CellTiter-Glo detection reagent (Promega).
6. Plates were covered with gasket lids and incubated for 10 minutes at room temperature.
7. Luminescence was measured on a ViewLux plate reader (PerkinElmer).
Potency is read from the fitted curve at half-maximal effect.

SMILES | Potency | viability, % of control
CCCCCCCC(=O)[O-].CCCCCCCC(=O)[O-].[Zn+2] | inactive | –
O=C(O)COc1nn(Cc2ccccc2)c2ccccc12 | inactive | –
CC[N+](C)(C)c1cccc(O)c1 | inactive | –
CC#C[C@@H](CC(=O)O)c1ccc(OCc2ccc(CN3CCC4(C=Cc5ccccc54)CC3)s2)cc1 | 11.6 µM (active) | –
COc1cc(Nc2nc3ccccc3nc2NS(=O)(=O)c2ccc(NC(=O)c3ccc(C)c(OC)c3)cc2)cc(OC)c1 | 18.6 µM (active) | –
CC[C@H]1OC(=O)[C@](C)(F)C(=O)[C@H](C)[C@@H](O[C@@H]2O[C@H](C)C[C@H](N(C)C)[C@H]2O)[C@](C)(OC)C[C@@H](C)C(=O)[C@@H](C)[C@H]2N(CCCCn3cc(-c4cccc(N)c4)nn3)C(=O)O[C@]12C | 10.3 µM (active) | –
Cc1ccsc1/C=C/C1=NCCCN1C | inactive | –
CCCC(Nc1nc(-c2ccc(NC(=O)NCC)c(OC)c2)ncc1C)c1cccnc1 (stereo not given) | 0.13 µM (active) | –
COC(=O)Nc1nc2ccc(Sc3ccccc3)cc2[nH]1 | 0.417 µM (active) | –
CC(C)NCC(O)c1ccc(O)c(O)c1 (stereo not given) | inactive | –
O=C(CCOCCOCCOCCOCCC(=O)Nc1c(I)cc(I)c(C(=O)O)c1I)Nc1c(I)cc(I)c(C(=O)O)c1I | inactive | –
O=C1[C@H](O[C@@H]2O[C@H](CO)[C@@H](O)[C@H](O)[C@H]2O)Oc2ccccc2N1O | inactive | –
Cc1onc(-c2c(F)cccc2Cl)c1C(=O)N[C@@H]1C(=O)N2[C@@H]1SC(C)(C)[C@@H]2C(=O)O | 13 µM (active) | –
CC(C)=CC1C[C@](C)(O)[C@@H]2[C@H]3CCC4[C@@]5(C)CC[C@H](O[C@@H]6OC[C@H](O)[C@H](O[C@@H]7O[C@H](CO[C@@H]8O[C@H](CO)[C@@H](O)[C@H](O)[C@H]8O)[C@@H](O)[C@H](O)[C@H]7O)[C@H]6O[C@@H]6O[C@@H](C)[C@H](O)[C@@H](O)[C@H]6O)C(C)(C)[C@@H]5CC[C@@]4(C)[C@@]34CO[C@@]2(C4)O1 (stereo not given in full) | – | 96.9% [at 9.25 µM] (inactive)
CNC12CC3C[C@@](C)(C1)C[C@](C)(C3)C2 | inactive | –
COc1cc([C@H]2c3cc(O)c(OC)cc3C[C@@H](CO[C@@H]3O[C@H](CO)[C@@H](O)[C@H](O)[C@H]3O)[C@@H]2CO)ccc1O | inactive | –
CCCCNc1ncc2c(-c3ccc(S(=O)(=O)N4CCOCC4)cc3)nn(C3CCC(O)CC3)c2n1 (stereo not given) | 0.0291 µM (active) | –
C=CCc1ccc(O[C@@H]2O[C@H](CO[C@@H]3O[C@@H](C)[C@H](O)[C@@H](O)[C@H]3O)[C@@H](O)[C@H](O)[C@H]2O)cc1 | inactive | –
CCCOc1ccn2c(C(C)=O)cc(-c3ccccc3S(C)(=O)=O)c2c1 | 14.8 µM (active) | –
Cc1cnc(NS(=O)(=O)c2ccc(N)cc2)nc1 | inactive | –

SMILES | Potency | viability, % of control
CCCOc1ccc2nc(NC(=O)OC)[nH]c2c1 | 184 nM (active) and 332 nM (active) | –
CC1CCC2(C(=O)O)CCC3(C)C(=CCC4C5(C)CCC(O)C(C)(C(=O)O)C5CCC43C)C2C1(C)O (stereo not given) | inactive | –
C[C@@H](N)C1CCC(C(=O)Nc2ccncc2)CC1 (stereo not given in full) | inactive | –
C=CC(=O)N1CCCN(c2cc(NCCC(=O)O)nc(-c3ccccn3)n2)CC1 | inactive | –
CC(C)(O)C(=O)N1CCN(c2ccc(C(F)(F)F)c(C3=C(c4c[nH]c5ccccc45)C(=O)NC3=O)c2)CC1 | 0.366 µM (active) | –
CCCC(CCC)C(=O)NCc1ccc2c(cnn2-c2ccccc2OC)c1 | 8.2 µM (active) | –
O=C(CO)[C@@H](O)[C@H](O[C@@H]1O[C@H](CO)[C@H](O)[C@H](O)[C@H]1O)[C@H](O)CO | inactive | –
CC1(C)CC(=O)c2c(C(F)(F)F)nn(-c3ccc(C(N)=O)c(NC4CCC(OC(=O)CN)CC4)c3)c2C1 (stereo not given) | 51.7 nM (active) and 37.2 nM (active) | –
CC1CCC2(C)C(CC(O)C(O)C23CO3)C1(C)CCC1=CC(O)OC1=O (stereo not given) | inactive | –
COc1ccc2c(c1)c(CC(=O)OCC(=O)O)c(C)n2C(=O)c1ccc(Cl)cc1 | inactive | –
C[C@]12CC[C@@H]3c4ccc(O)cc4C[C@@H](CCCCCCCCCS(=O)CCCC(F)(F)C(F)(F)F)[C@H]3[C@H]1CC[C@H]2O (stereo not given in full) | 4.68 µM (active) | –
CC(C)c1cc(-c2ccc(F)c3ccccc23)nc(N)n1 | 5.17 µM (active) | –
COc1cc2ncnc(Nc3cccc(Cl)c3)c2cc1OC | 4.17 µM (active) and 6.51 µM (active) | –
CCOC(=O)C(=O)c1csc(NC=O)n1 | inactive | –
Cc1cc(C)c(S(=O)(=O)N(Cc2ccc(-c3cccc(S(C)(=O)=O)c3)cc2)Cc2ccc(C(F)(F)F)o2)c(C)c1 | 0.0461 µM (active) | –
CO[C@@H]1[C@]2(O)C(=O)N3/C=C\C(C)(C)c4[nH]c5ccccc5c4/C=C\3C(=O)N2[C@]23[C@H](CO)C(C)(C)N2c2ccccc2[C@]13O | inactive | –
COCCOC(=O)N1CCN(S(=O)(=O)c2cc(F)c(Oc3ccc(Cl)cc3)c(F)c2)C(C(=O)NO)C1 (stereo not given) | 5.9 µM (active) | –
CCc1c(C)nc2c(-c3cnn(-c4cc(CO)ccn4)c3)c[nH]n2c1=O | inactive | –
Cn1ncnc1[C@@H]1c2n[nH]c(=O)c3cc(F)cc(c23)N[C@H]1c1ccc(F)cc1 | inactive | –
C=C(C(=O)O)C1CCC2(C)CCC(O)C(=C)C2C1 (stereo not given) | inactive | –
